An excerpt weighted towards active compounds, which were near 9.5% of everything screened.
Pf growth 48h = inhibits P. falciparum growth in the first generation, 48 h. P. falciparum luciferase growth in erythrocytes, 48 h. Potency, µM (titrated, usually from 28.7 µM), inactives show at the top dose activity change, negative = inhibition, hits mostly inhibitors. 310,000 tested, 5.9% active. AID 504832; note: % is set by controls: 0 for no effect and ±100 for the full control effect
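Firefly luciferase activity from engineered P. falciparum reports growth; inhibitors lower the luminescent signal. Cultures contained 2% hematocrit erythrocytes at 0.1% final parasitemia.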
SARS PLpro yeast = inhibitors of SARS-CoV papain-like protease in yeast. S. cerevisiae expressing SARS-CoV PLpro, growth rescue. Potency, µM (series often up to 32.9 µM), for the others: at the top dose activity, positive = growth rescue, usual class: activators. 330,000 tested, 0.19% active; calls by dose curve; note: 0% is about no effect; nearly all actives have a fitted effect of over 55% in size
NS1 inh = influenza NS1 inhibition | Potency, µM (highest dose often 46.1 µM), inactives show top-dose activity, positive = more growth | 270,000 tested, 0.4% active; calls by dose curve; note: actives are rising curves; nearly all actives have a fitted effect of over 50% in size
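Recovery from NS1-induced slow growth read by OD600 in budding yeast switched to galactose assay medium (pH 6.0, -URA) at 1:100 dilution. Compound 23 nl per well; the matching strain lacking NS1 serves as control.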
RE007 growth inh = less growth of the S. pombe RE007 Vpr strain; AID 651644; Potency, µM (top dose mostly 92.2 µM), without a hit: top-dose activity change, negative = less growth, hits mostly inhibitors; 360,000 tested, 0.21% active; S. pombe RE007 Vpr strain, BacTiter-Glo ATP luminescence, 24 h; active = well fitted falling curve with a large enough effect; inconclusive = small, poorly fitted or top-dose-only effect; inactive = no such curve, though single readings can be large or run the other way; note: % is set by controls: 0 for no effect and ±100 for the full control effect; nearly all actives have a fitted effect of over 50% in size
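Fission yeast strain RE007, carrying one chromosomally integrated HIV-1 vpr copy, was seeded at OD 0.01 in PMG+AL medium with 23 nL pinned compound. After 24 h at 30 °C and 99% humidity, viability was read by BacTiter-Glo luminescence.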
Pf growth 96h = inhibits malaria parasite growth, 96 h. P. falciparum luciferase reporter growth, 96 h. Potency, µM (highest dose often 28.7 µM), without a hit: top-dose activity change, negative = inhibition, usual class: inhibitors. 320,000 tested, 6.9% active. AID 504834; note: % is set by controls: 0 for no effect and ±100 for the full control effect
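Parasite growth measured via integrated firefly luciferase reporter in P. falciparum. Infected erythrocytes at 2% hematocrit, 0.05% parasitemia final were treated 96 hours at 37 C under 5% CO2, and luminescence was read.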
Numbers without * were called inactive; ? = inconclusive; / = no result shown; [ ] = dose if it differs, or a comment. Unless noted, calls come from the whole dose curve; as a rule, active = well fitted inhibition curve with a large enough effect; inconclusive = small, poorly fitted or top-dose-only effect, or another doubt; inactive = no such curve, though single readings can be large or run the other way. Potency is the fitted concentration of half-maximal effect.

SMILES | Pf growth 48h | SARS PLpro yeast | NS1 inh | RE007 growth inh | Pf growth 96h
COC(=O)c1cc(C)sc1NC(=O)CCCC(=O)O | -2% | -3% | -2%[9.22 µM] | 8% | 9.3µM*
Cc1ccc(SC(C)C(=O)NCC(C)C)cc1 (stereo unspecified) | 15µM* | -2% | 0% | 17% | -7%
COc1ccc(NC(=O)C2CCCN2C(=O)OCc2ccccc2)cc1 (stereo unspecified) | 9% | 2% | 1% | 7% | 10%
O=C(NCc1ccccc1OC(F)(F)F)C1CCC(=O)N(C2CC2)C1 (stereo unspecified) | 21% | 3% | -2% | 9% | 12µM*
NS(=O)(=O)c1ccc(-n2nncc2-c2ccco2)cc1 | 10% | 1% | ? | 23% | 29%
CC(C)(C)c1ccccc1OCCCCCNCCO | 4.1µM* | -11% | -8% | 2% | -29%
Cn1nnnc1SC1CC(=O)N(c2ccccc2)C1=O (stereo unspecified) | 2% | -5% | -54% | 32µM* | -45%
COc1ccc(CN2CCN(CC(O)Cn3c4ccccc4c4ccccc43)CC2)cc1 (stereo unspecified) | 3.3µM* | -27% | -21% | -7% | ?
Cc1nc(-c2cccc(NC(=O)c3ccc(Cl)c(S(=O)(=O)N4CCCC4)c3)c2)cs1 | / | / | / | -19% | /
O=C(NCC(=O)N(Cc1cccs1)C(C(=O)NC1CCCCC1)c1ccncc1)c1ccco1 (stereo unspecified) | ? | 18% | -7% | -1% | 5.9µM*
COc1cc(C)c(CNc2ccc(OC)c(OC)c2)cc1C | 9.3µM* | 5% | -3% | / | /
CC(C)c1ccc(C(C)NC(=S)NC2CCCCC2)cc1 (stereo unspecified) | 12µM* | -5% | -68% | -5% | 4%
COc1ccc(NC(=O)CN(C)CC(=O)N(C)C2(C#N)CCC(C)CC2)cc1 (stereo unspecified) | 2% | -5% | / | 1% | 5%
O=C(COc1ccc(S(=O)(=O)N2CCOCC2)cc1)NC1CCCCC1 | ? | 1% | / | 3% | 12µM*
O=C(/C(=C/c1ccc(Cl)cc1)c1nc2ccccc2[nH]1)c1ccccc1 | 2.9µM* | -38% | -108% | -4% | 2.3µM*
CC1=C(C(=O)N2CCOCC2)CC(CC(=O)NC2CCCCC2)C(=O)N1Cc1ccccc1 (stereo unspecified) | / | / | / | -7% | /
O=C(O)c1cccc(-c2ccccc2)c1O | / | / | / | 11% | /
COc1ccccc1C(=O)COC(=O)C1CCN(S(=O)(=O)c2ccccc2)CC1 | / | / | / | 2% | /
CC(CC(=O)Nc1ccc(Cl)c(S(=O)(=O)N2CCOCC2)c1)c1ccccc1 (stereo unspecified) | 12µM* | -3% | / | 4% | ?
COc1cccc(N(C(=O)CNC(=O)c2ccco2)C(C(=O)NC2CCCC2)c2ccncc2)c1 (stereo unspecified) | -3% | 3% | -8% | -21% | 11%
Cc1ccc(-n2nc3ccc(N)cc3n2)c(C)c1 | 98% | 1% | ? | ? | 1.7µM*
Clc1ccc(-c2csc(N3CCSCC3)n2)cc1 | 87% | -13% | 11% | -9% | 7%
Cc1nn(-c2ccccc2)c2sc(C(=O)NC3CCCCC3)cc12 | ? | 3% | -9% | 8% | 5%
O=C(O)c1ccc(-n2cc(-c3cc4ccccc4oc3=O)[nH]c2=S)cc1 | 127% | 0% | -2% | -13% | 0.17µM*
O=c1[nH]c(C2CCN(S(=O)(=O)c3ccccc3)CC2)nc2c1nnn2Cc1c(F)cccc1Cl | ? | 0% | 16% | -7% | 5.2µM*
SMILES | Pf growth 48h | SARS PLpro yeast | NS1 inh | RE007 growth inh | Pf growth 96h
Cc1cc(C)nc(SCc2nnc(SCC(=O)Nc3nc(-c4ccccc4)cs3)n2-c2ccccc2)n1 | 0% | -1% | 13% | 28% | /
CC1CC1C(=O)OCC(=O)N(C)c1c(N)n(Cc2ccccc2)c(=O)[nH]c1=O (stereo unspecified) | 41% | 3% | / | -11% | -7%
CN1/C(=C\C=O)C(C)(C)c2ccccc21 | 2% | -1% | / | 4% | 5%
NC(=O)C1CCCN(Cc2ccc3ccccc3c2)C1 (stereo unspecified) | ? | 4% | 9% | 0% | 2.6µM*
CCn1c(=N)n(CC(=O)C(C)(C)C)c2ccccc21 | / | 16% | -7% | -20% | 9.3µM*
N#Cc1ccccc1S(=O)(=O)N1CCN(C(=O)CN2CCCC2c2cccs2)CC1 (stereo unspecified) | 9.3µM* | -4% | / | -4% | 4.7µM*
CC(C)C(NC(=O)c1ccc(S(=O)(=O)N2CCOCC2)cc1)c1nc2ccccc2[nH]1 (stereo unspecified) | -20% | 4% | 1% | 3% | 13µM*
COc1ccc(CN(C(=O)CN2C(=O)NC3(CCC(C)CC3)C2=O)C(C)Cc2cccs2)cc1 (stereo unspecified) | 9.3µM* | -2% | / | ? | 12µM*
CC(=O)c1ccc(OCCCC(=O)NCc2nnc3ccccn23)cc1 | 1% | 1% | / | -4% | 11%
O=C(CCNS(=O)(=O)c1ccccc1)N1CCN(C(c2ccccc2)c2ccccc2)CC1 | ? | -4% | -33% | / | 5.9µM*
Brc1ccc(-[n+]2c(-c3ccccc3)cc(-c3ccccc3)cc2-c2ccccc2)cc1 | 1.9µM* | -8% | / | -12% | 0.83µM*
CCCOc1c(Br)cc(C(=O)OCc2cc(=O)n3ccsc3n2)cc1OC | / | / | / | -7% | /
CC(=O)Nc1cccc(NC(C)=C(C#N)C#N)c1 | 11% | 15% | -6% | -7% | 21%
CCn1c2ccccc2c2cc(CN3CCN(Cc4cc(OC)ccc4O)CC3)ccc21 | 1.2µM* | 8% | / | -20% | 53%
Cc1ccc(CNC(=O)CCC2CCCN(Cc3cccc4c3OCO4)C2)o1 (stereo unspecified) | -7% | -2% | 1% | -3% | 0%
CCn1c(SCC(=O)c2ccc(Cl)cc2)nnc1-c1ccoc1C | ? | ? | -31% | -16% | 15µM*
CCOC(=O)[C@@H]1[C@H]2COc3cc(OC)ccc3[C@@H]2N2C(=O)N(c3ccc(Cl)cc3)C(=O)[C@@]12C | ? | / | -42% | 1% | ?
CCOC(=O)CC1C(=O)NCCN1S(=O)(=O)c1cccc(C(F)(F)F)c1 (stereo unspecified) | 13% | -4% | 8% | -5% | ?
O=C(COc1ccccc1Cl)NC1CC1 | 22% | 0% | 5% | -12% | ?
O=C(C[C@H]1C[C@H](C(=O)N2CCCCC2)[C@@]2(CCc3ccccc3)c3[nH]c4ccc(Cl)cc4c3CCN2C1=O)NCCN1CCOCC1 | / | -14% | / | 2% | /
O=C(Nc1ccc(F)cc1)N1CCC(c2nc3c(nnn3Cc3ccccc3Cl)c(=O)[nH]2)CC1 | ? | 0% | / | -26% | -3%
O=C(c1cc(C2CCCCN2C(=O)OCCF)on1)N1CCOCC1 (stereo unspecified) | / | / | / | 8% | /

Bioassay records as filed in PubChem.
